Hit rate of the full screen: of about 2,300 compounds, about 1,200 (52%) were called active. Inconclusive results (about 34%) are left out. The set was probably picked from earlier hits. Some of the results follow. Unmarked numbers belong to inactive results. The call rests on the fitted dose curve; in most records, active means well fitted inhibition curve with a large enough effect; inconclusive means small, poorly fitted or top-dose-only effect, or effect the other way; inactive means no such curve, though single readings can be large or run the other way.
test: Confirmation screen for delayed death inhibitors of the malarial parasite plastid, 48 hour incubation; further: nearly all actives have a fitted effect of over 65% in size; details: P. falciparum-infected erythrocytes, luciferase growth; series mostly up to 28.7 µM; activity change, negative = inhibition: at the top concentration
In short: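 Single-generation (48 h, 37 C) exposure of integrated firefly luciferase-reporter P. falciparum in red cells, 0.1% parasitemia at 2% hematocrit, Albumax-supplemented RPMI. Falling luciferase signal marks parasite growth inhibition.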
On the % scale 0 is the no-effect control and ±100 the full control effect; potency means the concentration at half of the fitted maximal effect.

| Compound | Potency | activity change, negative = inhibition [%] |
| --- | --- | --- |
| O=[N+]([O-])c1ccc(C[n+]2cccc3c4ccccc4ccc32)cc1 | 0.398 µM (active) | – |
| N=C(N)c1ccc(/C=C/c2ccc(C(=N)N)cc2O)cc1 | 0.708 µM (active) | – |
| CCc1ccccc1Nc1nc(N)nc(COC(=O)CCNS(=O)(=O)c2ccccc2)n1 | 12.6 µM (active) | – |
| Cc1ccc(NS(=O)(=O)c2ccc(-c3cnc(C4CC4)o3)cc2)c(C)c1 | 5.01 µM (active) | – |
| CCOc1ccc2c(c1)C(N(CCN1CCOCC1)C(=O)Nc1ccccc1)CC(C)(C)O2 (configuration not stated) | 12.6 µM (active) | – |
| O=C1c2cc([N+](=O)[O-])cc3cc([N+](=O)[O-])cc(c23)C(=O)N1c1ccccn1 | 14.1 µM (active) | – |
| C=CCNC(=O)c1onc(CSc2ccc(F)c(F)c2)c1C(=O)O | – | -2.36 |
| COc1ccc2c(c1)c(CC(=O)Nc1nnc(C3CC3)s1)c(C)n2C(=O)c1ccc(Cl)cc1 | 14.1 µM (active) | – |
| O=C1/C(=C/c2ccccc2F)SC(=S)N1CC(=O)N1CCCCC1c1cccnc1 (configuration not stated) | 14.1 µM (active) | – |
| O=C(N/N=C/C(Cl)=C\c1ccccc1)c1cccs1 | 5.01 µM (active) | – |
| O=C(c1ccc(S(=O)(=O)Cc2ccccc2Cl)c([N+](=O)[O-])c1)N1CCOCC1 | 10 µM (active) | – |
| CN1CC2=Cc3ccccc3OC23Oc2ccccc2C=C3C1 | 3.98 µM (active) | – |
| CN(C)c1ccc(CNc2ncnc3sccc23)cc1 | – | -16 |
| CCn1c(=O)c(CCC(=O)N2CCOCC2)c(C)c2c(C)nn(-c3ccccc3)c21 | 14.1 µM (active) | – |
| CC(C)(C)c1ccc(C(O)CCCN2CCC(C(O)(c3ccccc3)c3ccccc3)CC2)cc1 (configuration not stated) | 12.6 µM (active) | – |
| COc1ccc(CCNC(=O)/C(=C/c2cccnc2)NC(=O)c2ccccc2)cc1OC | 12.6 µM (active) | – |
| CN(C)S(=O)(=O)N1CCN(c2ccnc3cc(Cl)ccc23)CC1 | 12.6 µM (active) | – |
| CCC(=O)Nc1cccc(C(=O)/C=C/c2cc(Br)ccc2OC)c1 | 10 µM (active) | – |
| COCCn1c(C)cc(C(=O)CSc2cc(C)c3ccc(OC)cc3n2)c1C | 12.6 µM (active) | – |
| NC(=O)COc1ccc(NC(=O)CC23CC4CC(CC(C4)C2)C3)cc1 | 11.2 µM (active) | – |
| CCCOc1ccccc1/C=C1\SC(N2CCCCC2)=NC1=O | 11.2 µM (active) | – |
| Cc1ccc(-c2nn(-c3ccccc3)cc2CC(=S)N2CCOCC2)cc1 | 14.1 µM (active) | – |
